Consider 27 sequences from PMC13541613, “GHT-SELEX demonstrates unexpectedly high intrinsic sequence specificity and complex DNA binding of many human transcription factors”.

Test in all cases: HT-SELEX; 20 mM HEPES pH 7, 140 mM KCl, 5 mM NaCl, 1 mM K2HPO4, 2 mM MgSO4, 100 uM EGTA, ZnSO4, 0.1% Tween20; room temperature, 1 h; high values mean tight binding
Holding throughout (conditions): protein: ivt; tags: eGFP (N-terminal); dsDNA, one strand shown

Assay [1] addresses ZNF721 full-length (Homo sapiens, UniProt Q8TF20-2 1-923). In outline: (§1)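 The binding signal is a relative k-mer count in selected reads, and higher values mean tighter binding. To obtain these reads, bead-bound tagged transcription factor (full-length or DNA-binding-domain fragment, produced in HEK293 lysate or cell-free extract) was mixed with a randomized 40-base DNA library for 1 h at room temperature in low-stringency HEPES/KCl buffer with Tween20. Bound DNA was recovered by washing and heat elution, PCR-amplified through successive cycles and sequenced on Illumina (~3 million 60 bp reads per sample).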

The target of assay [2] is ZNF721 DBD1 (Homo sapiens, UniProt Q8TF20-2 29-461). In outline:
as §1

Assay [3] addresses ZNF721 DBD2 (Homo sapiens, UniProt Q8TF20-2 395-923). The gist of the method: as §1

Chain of ZNF721 full-length (Q8TF20 other isoform, or with tags, fused parts or gaps): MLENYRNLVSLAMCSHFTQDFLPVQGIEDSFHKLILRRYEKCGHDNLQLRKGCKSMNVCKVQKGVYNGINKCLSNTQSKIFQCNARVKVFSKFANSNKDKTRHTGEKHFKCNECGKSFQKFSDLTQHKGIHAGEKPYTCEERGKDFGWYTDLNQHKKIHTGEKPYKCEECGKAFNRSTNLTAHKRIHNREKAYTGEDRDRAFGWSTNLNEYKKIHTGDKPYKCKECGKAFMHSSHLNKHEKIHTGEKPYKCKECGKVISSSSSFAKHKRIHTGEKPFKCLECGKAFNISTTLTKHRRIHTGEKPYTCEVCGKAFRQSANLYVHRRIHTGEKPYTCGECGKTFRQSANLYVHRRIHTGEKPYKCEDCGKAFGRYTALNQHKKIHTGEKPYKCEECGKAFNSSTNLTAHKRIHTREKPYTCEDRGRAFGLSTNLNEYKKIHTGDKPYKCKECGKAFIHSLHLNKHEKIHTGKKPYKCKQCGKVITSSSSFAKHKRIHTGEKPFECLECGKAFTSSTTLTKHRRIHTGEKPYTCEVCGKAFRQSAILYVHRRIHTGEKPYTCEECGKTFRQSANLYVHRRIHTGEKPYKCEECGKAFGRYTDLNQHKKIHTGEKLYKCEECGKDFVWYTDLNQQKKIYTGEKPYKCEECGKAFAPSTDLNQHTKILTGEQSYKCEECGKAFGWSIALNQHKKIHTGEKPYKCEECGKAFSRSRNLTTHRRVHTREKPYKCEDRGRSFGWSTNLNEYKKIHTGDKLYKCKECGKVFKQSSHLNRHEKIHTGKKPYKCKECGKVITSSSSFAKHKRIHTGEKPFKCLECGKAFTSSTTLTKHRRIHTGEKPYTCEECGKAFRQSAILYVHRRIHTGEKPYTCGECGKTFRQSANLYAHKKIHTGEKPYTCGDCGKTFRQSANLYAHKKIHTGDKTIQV
Chain of ZNF721 DBD2 (Q8TF20 383-911): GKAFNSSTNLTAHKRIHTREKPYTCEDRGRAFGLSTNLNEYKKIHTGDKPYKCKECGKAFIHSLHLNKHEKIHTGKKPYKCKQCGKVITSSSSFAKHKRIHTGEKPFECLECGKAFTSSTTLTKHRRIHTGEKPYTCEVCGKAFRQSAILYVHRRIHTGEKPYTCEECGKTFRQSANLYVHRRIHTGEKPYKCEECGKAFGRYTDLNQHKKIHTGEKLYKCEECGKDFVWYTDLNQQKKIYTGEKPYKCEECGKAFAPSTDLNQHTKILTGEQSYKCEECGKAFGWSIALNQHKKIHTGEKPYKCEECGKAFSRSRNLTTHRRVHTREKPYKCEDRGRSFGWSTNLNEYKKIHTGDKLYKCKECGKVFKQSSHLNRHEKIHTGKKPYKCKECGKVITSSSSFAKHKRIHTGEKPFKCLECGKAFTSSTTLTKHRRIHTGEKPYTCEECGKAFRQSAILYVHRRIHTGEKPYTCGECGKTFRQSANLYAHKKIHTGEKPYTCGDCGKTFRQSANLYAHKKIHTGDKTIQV
Chain of ZNF721 DBD1 (Q8TF20 17-449): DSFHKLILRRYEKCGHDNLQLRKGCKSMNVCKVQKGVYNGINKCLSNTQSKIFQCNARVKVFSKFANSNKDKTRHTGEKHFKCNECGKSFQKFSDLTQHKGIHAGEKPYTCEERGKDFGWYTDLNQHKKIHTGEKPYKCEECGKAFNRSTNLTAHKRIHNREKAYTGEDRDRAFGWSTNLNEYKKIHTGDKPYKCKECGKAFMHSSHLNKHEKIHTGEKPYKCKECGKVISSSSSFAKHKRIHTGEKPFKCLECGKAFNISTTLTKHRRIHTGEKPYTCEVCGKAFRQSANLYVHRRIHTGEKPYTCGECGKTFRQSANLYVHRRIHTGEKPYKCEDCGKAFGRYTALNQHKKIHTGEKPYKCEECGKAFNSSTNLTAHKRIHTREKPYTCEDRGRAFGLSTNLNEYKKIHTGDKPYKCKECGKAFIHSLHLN

CCCCCGCCCC: the binding signal was found to be 0.312 relative 10-mer count in assay [1], 0.0117 relative 10-mer count in assay [2] and 0.00372 relative 10-mer count in assay [3].
For CACCCACCCG the same measures were 0.132 relative 10-mer count, 0.0039 relative 10-mer count and 0.00264 relative 10-mer count.
With AAAACAAGCA, the binding signal in assay [1] was 0.157 relative 10-mer count; in assay [2] it was 0.00638 relative 10-mer count; in assay [3] it was 0.0831 relative 10-mer count.
In the same order, the values of CCTCCTCCCC are 0.169 relative 10-mer count, 0.00881 relative 10-mer count and 0.00527 relative 10-mer count.
In the same order, the values of CCCGCCTCCC are 0.183 relative 10-mer count, 0.00954 relative 10-mer count and 0.00156 relative 10-mer count.
For ACCCTCCCAC the same measures were 0.119 relative 10-mer count, 0.00734 relative 10-mer count and 0.00587 relative 10-mer count.
With AAGCGTCTCC, the binding signal is 0.163 relative 10-mer count in assay [1], 0.084 relative 10-mer count in assay [2] and 0.0107 relative 10-mer count in assay [3].
For CCCACACCCC the same measures were 0.278 relative 10-mer count, 0.00977 relative 10-mer count and 0.00407 relative 10-mer count.
In the same order, the values of CCCCCCGCAC are 0.115 relative 10-mer count, 0.00372 relative 10-mer count and 0.00348 relative 10-mer count.
For CCCCCCTCCA the same measures were 0.13 relative 10-mer count, 0.0055 relative 10-mer count and 0.0024 relative 10-mer count.
Consider AGCATGACCA, for which the binding signal in assay [1] worked out at 0.152 relative 10-mer count; in assay [2], 0.00431 relative 10-mer count; in assay [3], 0.236 relative 10-mer count.
In the same order, the values of CTCCCCCGCC are 0.118 relative 10-mer count, 0.0056 relative 10-mer count and 0.00216 relative 10-mer count.
For AAAAGCAGCC the same measures were 0.136 relative 10-mer count, 0.00261 relative 10-mer count and 0.112 relative 10-mer count.
In the same order, the values of CCCTCCCCTC are 0.142 relative 10-mer count, 0.00679 relative 10-mer count and 0.0129 relative 10-mer count.
Turning to CCCCCACGCC, the binding signal in assay [1] was 0.181 relative 10-mer count; in assay [2], 0.00688 relative 10-mer count; in assay [3], 0.00419 relative 10-mer count.
With AGGATACACT, the binding signal in assay [1] amounted to 0.17 relative 10-mer count; in assay [2], 0.0907 relative 10-mer count; in assay [3], 0.116 relative 10-mer count.
For CCCCCTACCC, the binding signal worked out at 0.155 relative 10-mer count in assay [1], 0.0072 relative 10-mer count in assay [2] and 0.003 relative 10-mer count in assay [3].
Consider CCCCTCCCCG, for which the figures for the binding signal in assay [1], in assay [2] and in assay [3] were 0.128 relative 10-mer count, 0.00527 relative 10-mer count and 0.00216 relative 10-mer count, respectively.
For CGCCACCCCA the same measures were 0.135 relative 10-mer count, 0.00358 relative 10-mer count and 0.00192 relative 10-mer count.
For CCCCCCACCC the same measures were 0.415 relative 10-mer count, 0.0187 relative 10-mer count and 0.0036 relative 10-mer count.
In the same order, the values of CCACGCCACC are 0.105 relative 10-mer count, 0.00353 relative 10-mer count and 0.00443 relative 10-mer count.
As to CCGCCCCCCA, the binding signal in assay [1] came to 0.141 relative 10-mer count; in assay [2], 0.0066 relative 10-mer count; in assay [3] it was 0.00252 relative 10-mer count.
CCCCATCCCC: the results for the binding signal in assay [1], in assay [2] and in assay [3] were 0.231 relative 10-mer count, 0.0083 relative 10-mer count and 0.0036 relative 10-mer count, respectively.
For CACCCCCCCA the same measures were 0.16 relative 10-mer count, 0.00716 relative 10-mer count and 0.00443 relative 10-mer count.
In the same order, the values of CCACACCCCC are 0.201 relative 10-mer count, 0.00738 relative 10-mer count and 0.00276 relative 10-mer count.
On to CCCCCCGCCC, for which the binding signal amounted to 0.28 relative 10-mer count in assay [1], 0.0116 relative 10-mer count in assay [2] and 0.00336 relative 10-mer count in assay [3].
For AGGGTGGTGG the same measures were 0.142 relative 10-mer count, 0.00642 relative 10-mer count and 0.00455 relative 10-mer count.
